Laboratory results as given in PubChem BioAssay (NCATS).
Inconclusive results are not listed. Values without a mark were called inactive. Activity calls are given as the source filed them. Calls follow the shape of the dose curve; as a rule, active = well fitted cell-killing curve with a large enough effect; inconclusive = small, poorly fitted or top-dose-only effect, or effect the other way; inactive = flat fitted curve, though single readings scatter.

Assay: Cell Viability - HUV-EC-C (AID 542); also: nearly all actives have a fitted effect of over 35% in size
Conditions: HUV-EC-C endothelial cell viability, qHTS; series mostly up to 92.2 µM; activity change, negative = cytotoxicity: at the top concentration
Source text: NIH Chemical Genomics Center [NCGC]
NIH Molecular Libraries Screening Centers Network [MLSCN]
National Institutes of Environmental Health Sciences [NIEHS]
National Toxicology Program [NTP]
We have developed a 1536-well cell-based assay for quantitative high throughput screening (qHTS) against a number of cell lines to determine in vitro cytotoxicity of small molecules. This particular assay uses the HUV-EC-C cell line which is derived from normal human vascular endothelial cells.
NCGC Assay Protocol Summary:
The CellTiter-Glo luminescent cell viability assay (Promega) is a homogeneous method to measure the number of viable cells in culture. The end point readout of this assay is based on quantitation of intracellular ATP, an indicator of metabolic activity, using the luciferase reaction. Luciferase catalyzes the oxidation of beetle Luciferin to oxyluciferin and light in the presence of ATP. The luminescent signal is proportional to amount of ATP present.
Using the CellTiter-Glo luminescent cell viability assay, the amount of cellular ATP was measured in the HUV-EC-C cell line with complete culture medium following compound treatment for 40 hours. The assay was performed in opaque white Kalypsys 1536-well plates. In the screen, tamoxifen and doxorubicin were used as positive controls. Library compounds were measured for their ability to cause acute toxicity in the cell line, as reflected by a decrease in intracellular ATP levels, in a concentration-dependent manner. […] AC50 values were determined from concentration-response data modeled with the standard Hill equation.
qHTS protocol for CellTiter Glo HUV-EC-C cellular assay
[Step] [Parameter] [Value] [Description]
1. Reagent; 5 uL; 1000 HUV-EC-C cells/well
2. Time; 5 hr; 37 °C incubation
4. Controls; 23 nL; Tamoxifen 0.34 uM to 100 uM & Doxorubicin 0.02 nM to 100 uM
5. Time; 40 hr; 37 °C incubation
6. Reagent; 5 uL; CellTiter Glo reagent
7. Time; 20 min; Room Temperature
8. Detection; Luminescence; Viewlux plate reader
Keywords: cell viability, cytotoxicity, HUV-EC-C cell line, luminescence, NTPHTS, NTPHTS_NCGC, NIEHS, EPA, DSSTox, MLSMR, MLSCN, NIH Roadmap, qHTS, NCGC
% is scaled to controls: 0 for no effect and ±100 for the full control effect; potency is read from the fitted curve at half-maximal effect.

| Structure (SMILES) | activity change, negative = cytotoxicity [%] | Potency |
| --- | --- | --- |
| c1cc2ccc3cccc4ccc(c1)c2c34 | -6.32 |  |
| C1CCC(NC2CCCCC2)CC1 |  | inactive |
| CCCCOC(=O)c1ccccc1C(=O)OCc1ccccc1 | 6.19 |  |
| O=S(=O)(c1ccc(Cl)cc1)c1ccc(Cl)cc1 |  | inactive |
| CC(C)(O)C(=O)Nc1ccc([N+](=O)[O-])c(C(F)(F)F)c1 | 1.77 |  |
| CC(=O)[O][Hg][c]1ccccc1 |  | 1260 nM (active) |
| CCOCCOC(C)=O | -6.34 |  |
| COc1ccc(C(c2ccc(OC)cc2)C(Cl)(Cl)Cl)cc1 |  | inactive |
| Nc1ccc([N+](=O)[O-])cc1 | 4.83 |  |
| CN(C)[C@@H]1C(=O)C(C(N)=O)=C(O)[C@@]2(O)C(=O)C3=C(O)c4c(O)cccc4[C@@](C)(O)[C@H]3[C@H](O)[C@@H]12 | 13.8 |  |
| O=C(O)C(Cl)Cl | -0.661 |  |
| O=[N+]([O-])c1cc([N+](=O)[O-])c2ccccc2c1 | -1.19 |  |
| CCCCC(CC)COC(=O)c1ccccc1C(=O)OCC(CC)CCCC (stereo unspecified) | -4.06 |  |
| O=[N+]([O-])c1c2ccccc2cc2ccccc12 | -35.2 |  |
| Cc1cc(O)ccc1Cl | -5.46 |  |
| CCOP(=O)(NC(C)C)Oc1ccc(SC)c(C)c1 (stereo unspecified) | -5.69 |  |
| Nc1ccc(Sc2ccc(N)cc2)cc1 | -12.9 |  |
| Nc1ccc(Cl)cc1N | -22.9 |  |
| C=CC(=O)NCNC(=O)C=C | 6.38 |  |
| O=C(O)COc1ccccc1 | 3.63 |  |
| O=[N+]([O-])c1c(Cl)c(Cl)cc(Cl)c1Cl | 4.34 |  |
| CCCCCCCCc1ccc(O)cc1 | -3.26 |  |
| OCCCBr | -0.452 |  |
| CN(C)NC(=O)CCC(=O)O | 6.59 |  |
| COC(C)(C)CCCC(C)C/C=C/C(C)=C/C(=O)OC(C)C (stereo unspecified) | 6.54 |  |
| Nc1ccc(Cl)cc1 | -4.26 |  |
